Test results taken from PubChem BioAssay AID720540 (National Center for Advancing Translational Sciences (NCATS), 2013).
Out of some 1,300 compounds screened, about 460 (35%) were called active. Roughly 39% stayed inconclusive and do not appear here. Some of the results follow. Unmarked numbers belong to inactive results. Calls follow the shape of the dose curve; as a rule, active = well fitted inhibition curve with a large enough effect; inconclusive = small, poorly fitted or top-dose-only effect; inactive = flat fitted curve, though single readings scatter.

Each molecule was assayed against Protein phosphatase EYA2 (Homo sapiens) (UniProt O00167) (assay: qHTS for Inhibitors of the Phosphatase Activity of Eya2: Confirmatory Assay for Cherry-picked Compounds). Details: purified EYA2 phosphatase activity, qHTS confirmation; series mostly up to 46.1 µM; activity change, negative = inhibition: at the top concentration.
Outline: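 Eya2 (0.2 uM working solution) preincubated 10 min at room temperature with compound in pH 7.5 HEPES buffer with MgCl2, BSA, DTT. OMFP added (50 uM working solution), 10 min more; fluorescence 485/525 nm, normalized to EGTA and DMSO.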
Also: nearly all actives have a fitted effect of over 65% in size.
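For activity change, negative = inhibition in this document: 0% = DMSO wells and -100% = EGTA control giving full inhibition.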
Potency is read from the fitted curve at half-maximal effect.

Chain of Protein phosphatase EYA2 (Homo sapiens) (O00167 whole entry, looked up): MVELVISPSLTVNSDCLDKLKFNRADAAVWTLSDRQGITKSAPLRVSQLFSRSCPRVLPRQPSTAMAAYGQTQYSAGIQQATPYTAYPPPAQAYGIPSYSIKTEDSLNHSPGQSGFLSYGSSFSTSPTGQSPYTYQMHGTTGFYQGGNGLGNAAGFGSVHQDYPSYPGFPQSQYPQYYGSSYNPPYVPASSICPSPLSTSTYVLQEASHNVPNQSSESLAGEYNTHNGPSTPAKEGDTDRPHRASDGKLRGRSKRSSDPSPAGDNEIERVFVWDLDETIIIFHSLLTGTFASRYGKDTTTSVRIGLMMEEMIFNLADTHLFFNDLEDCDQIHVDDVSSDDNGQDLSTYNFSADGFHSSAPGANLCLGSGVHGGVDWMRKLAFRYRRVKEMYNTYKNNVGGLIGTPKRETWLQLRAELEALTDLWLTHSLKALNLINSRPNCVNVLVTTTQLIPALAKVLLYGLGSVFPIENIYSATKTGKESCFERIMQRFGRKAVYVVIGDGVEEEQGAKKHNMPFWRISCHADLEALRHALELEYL

SMILES | Potency | activity change, negative = inhibition
COc1cc(OC)c(NC(=O)CN(C)S(=O)(=O)c2ccc(-c3ccc(=O)[nH]n3)s2)cc1Cl | 4.26 µM (active) | 
Cc1cc(C)n2nc(C(=O)NC3CCCc4ccccc43)nc2n1 (configuration not stated) |  | -9.93%
COc1cc(NS(=O)(=O)c2ccc(N/C=C\C(=O)c3ccc(OC)c(OC)c3)cc2)nc(OC)n1 | 9.53 µM (active) | 
CCN1C(=O)/C(=C2/C=Cc3ccccc3N2CC)SC1=S | 3.79 µM (active) | 
CC1=C/C(=C\c2ccc(N(C)C)cc2)c2ccccc21 | 7.57 µM (active) | 
Cc1cc(C(=O)O)ccc1-n1c(C)cc(C=C2C(=O)c3ccccc3C2=O)c1C |  | -8.67%
COc1ccccc1-n1c(SCC(=O)Nc2cc(C)on2)nc2c(c1=O)SCC2 |  | -20.4%
O=C(CCN1C(=O)/C(=C\C=C\c2ccccc2)SC1=S)Nc1ccc(C(=O)O)cc1 |  | -25.3%
CCNc1ccc2noc3c2c1C(=O)c1ccccc1-3 | 6.75 µM (active) | 
CC(=O)NC(c1ccc(Cl)cc1)c1ccc2cccnc2c1O (configuration not stated) | 2.13 µM (active) | 
Cn1c(=O)n(Cc2ccc(F)cc2)c(=O)c2c1nc1n2CCN1Cc1ccco1 | 16.9 µM (active) | 
O=C(NNC(=O)c1cc2cc(Br)ccc2oc1=O)c1ccc(O)cc1 |  | -7.2%
COc1cc2c(cc1OC)-c1cc(Nc3ccc(C)cc3)nc(=O)n1CC2 | 5.36 µM (active) | 
COc1ccc(Nc2cc3n(c(=O)n2)CCc2cc(OC)c(OC)cc2-3)c(C)c1 | 15.1 µM (active) | 
CN1/C(=C\C=C2/SC(=S)NC2=O)C(C)(C)c2ccccc21 | 15.1 µM (active) | 
COc1ccc(Nc2nnc(-c3ccc(C(N)=O)cc3)c3ccccc23)cc1 | 4.78 µM (active) | 
CC(C)Cc1nc2oc3c(=O)[nH]cnc3c2c2c1CCC2 | 19 µM (active) | 
Cc1ccc(CNC(=O)c2ccc(-n3cccc3)cc2)cc1 |  | -19.7%
N#Cc1c(N)n(-c2ccc(C(=O)O)cc2)c2nc3ccccc3nc12 | 16.9 µM (active) | 
O=C(C1=C(O)C(=O)N(c2nc3ccc(Cl)cc3s2)C1c1ccco1)c1ccco1 (configuration not stated) | 16.9 µM (active) | 
CCc1nnc2c(N(C)C)nc3ccccc3n12 | 15.1 µM (active) | 

SMILES | Potency | activity change, negative = inhibition
CCN(CC)c1ccc(/C=C/c2c(C)cnc3ccc(C)cc23)cc1 | 8.49 µM (active) | 
CC(=O)Oc1ccc(N2C(=O)c3cccc4c([N+](=O)[O-])ccc(c34)C2=O)cc1 |  | -22.5%
N#C/C(=C\c1ccc(OC(=O)c2ccc(Cl)s2)cc1)c1nc2ccccc2[nH]1 |  | -24.6%
O=C(CSc1nnc(CNC(=O)c2ccccc2)o1)Nc1nccs1 |  | -23.7%
COc1cc(N=c2oc3c(C)ncc(CO)c3cc2C(N)=O)cc(OC)c1OC | 6.75 µM (active) | 
CC(SC1=NCCS1)C(=O)Nc1nnc(-c2ccc(Br)cc2)s1 (configuration not stated) | 6.01 µM (active) | 
CC(C)N=c1cc2n(-c3ccc(Cl)cc3)c3ccccc3nc-2cc1Nc1ccc(Cl)cc1 | 1.9 µM (active) | 
COc1ccc(NC(=O)c2[nH]c(C)c(C(C)=O)c2C)cc1Cl |  | -25.3%
Cc1ccc(C2CC(c3ccc(Br)cc3)=NN2C(=O)CSC2=NN3CCCC(=O)N=C3S2)cc1 (configuration not stated) |  | -26.2%
CC1(C)Nc2cccc3c(N=Nc4ccc(N=Nc5ccccc5)c5ccccc45)ccc(c23)N1 | 3.01 µM (active) | 
Cc1nn2c(c1-c1ccccc1)NC1=C(C(=O)CCC1)C2c1ccccc1 (configuration not stated) |  | -15.1%
Cc1cccc(N2CCN(C(=O)C3COc4ccccc4O3)CC2)c1C (configuration not stated) |  | -9.42%
COCCNC(=O)c1cccc(OC2CCN(Cc3ccc(F)cc3OC)CC2)c1 |  | -8.43%
COc1cc2c(cc1OC)C(c1ccc([N+](=O)[O-])cc1)NCC2 (configuration not stated) |  | -11.5%
COc1ccc(C(=O)Nc2ccc3c(c2)CCCN3C(=O)c2cccs2)c(OC)c1 | 8.49 µM (active) | 
CN(C)c1ccc(/C=C/c2ccnc3ccc(-c4ccccc4)cc23)cc1 | 21.3 µM (active) | 
O=C(CSc1nnc2c(Cl)cc(Cl)cn12)NC1CCS(=O)(=O)C1 (configuration not stated) |  | -4.62%
COc1ccc(/C=C(/C#N)C(=O)Nc2ccc(O)cc2)cc1C(=O)O | 9.53 µM (active) | 
CS(=O)(=O)c1ccc(C(=O)Nc2nc(-c3ccco3)c(-c3ccco3)s2)cc1 | 12 µM (active) | 
Cc1c(NC(=O)c2ccco2)cccc1C(=O)NN1C(=O)c2ccccc2C1=O |  | -17.1%
CN(C)c1ccc(/C=C2\C(Cl)=Cc3ccccc32)cc1 | 5.36 µM (active) | 

SMILES | Potency | activity change, negative = inhibition
CCN(CC)c1ccc(NC(=O)c2ccc3c(c2)c(C)c(C)n3C)cc1 | 13.5 µM (active) | 
O=C(Oc1ccc2c(c1)OCC2=O)c1ccccc1 | 4.78 µM (active) | 
CCC(C)Nc1nc(-c2ccccn2)nc2ccccc12 (configuration not stated) | 8.49 µM (active) | 
CN(C)c1ccc2c(c1)C(=NO)c1ccccc1-2 | 9.53 µM (active) | 
Oc1ccc(-c2nc3c4c(ncn3n2)-c2ccccc2CC42CCCC2)cc1 |  | -18.2%
CN(C)c1ccc(/C=C2\C=Cc3ccccc32)cc1[N+](=O)[O-] | 6.75 µM (active) | 
CC(=O)Nc1ccc(S(=O)(=O)NC2=C(N3CCN(Cc4ccccc4)CC3)C(=O)c3ccccc3C2=O)cc1 | 19 µM (active) | 
CN(C)c1ccc(/C=C2\C=Cc3ccccc32)cc1N | 15.1 µM (active) | 
O=C(NCc1ccccc1)c1ccc2nc(-c3ccco3)c(-c3ccco3)nc2c1 | 8.49 µM (active) | 
CCSc1nnc(-c2ccc(S(=O)(=O)N3CCOCC3)cc2)n1C |  | 2.37%
CC1CS(=O)(=O)CCN1N=Cc1ccc([N+](=O)[O-])o1 (configuration not stated) |  | -2.82%
COc1ccc2c(c1)C=C/C2=C\c1ccc(N(C)C)cc1 | 5.36 µM (active) | 
CC(=O)Oc1cccc2c1C(=O)c1c(OC(C)=O)cc(C(=O)O)cc1C2=O | 16.9 µM (active) | 
CC1CCC2C(=O)N(c3ccc(C(=O)Oc4cccc5cccnc45)cc3)C(=O)C2C1 (configuration not stated) | 8.49 µM (active) | 
N#Cc1ccc(CSc2nnc(-c3c[nH]c4ccccc34)n2-c2ccccc2)cc1 |  | -25.4%
O=C(O)c1ccc(Nc2cnc3ccccc3n2)cc1 |  | -19.6%
O=C(Nc1ccc(Nc2ccccc2)cc1)c1ccc(Cl)cc1[N+](=O)[O-] |  | -22.8%
S=C(Nc1ccc2c(c1)OCCO2)Nc1ccc2c(c1)OCO2 |  | -21.9%
Cc1cc(NS(=O)(=O)c2ccc(NC(=O)c3cnc(Cl)c(Cl)c3)cc2)nc(C)n1 | 2.39 µM (active) | 
O=c1cc2oc3cc(O)c(O)cc3c(-c3ccccc3[N+](=O)[O-])c-2cc1O | 16.9 µM (active) | 
COc1ccc(C(=O)Nc2ccc3nc(C)sc3c2)cc1S(=O)(=O)N1CCOCC1 | 16.9 µM (active) | 

SMILES | Potency | activity change, negative = inhibition
CN(C)CCNc1ccc2nnn3c4ccc(O)cc4c(=O)c1c23 | 1.69 µM (active) | 
CC1C=CCC2C(=O)N(c3ccc(OC(=O)c4cccs4)cc3)C(=O)C12 (configuration not stated) | 3.38 µM (active) | 
O=C(CSc1nc2ccccc2n1CCc1ccccc1)c1ccc(O)c(O)c1 | 13.5 µM (active) | 
O=C(CSc1nnc2c(n1)[nH]c1ccccc12)Nc1ccc(S(=O)(=O)Nc2ncccn2)cc1 | 5.36 µM (active) | 
Cc1cc(C)c(OCCCCN(C)Cc2ccccc2)c(C)c1 |  | 22.9%
O=C(Nc1ccc(F)cc1)c1ccc2[nH]c(=O)c(=O)[nH]c2c1 | 4.78 µM (active) | 
Cc1cc(=O)n2nc(N3CCCC(C(=O)Nc4ccc(C)c(C)c4)C3)sc2n1 (configuration not stated) |  | -29.7%
COc1ccc2cc(C(=O)N3CCN(c4ccc(F)cc4)CC3)[nH]c2c1 |  | -5.52%
O=C(NN1C(=O)/C(=C/C=C/c2ccco2)SC1=S)c1ccncc1 | 6.01 µM (active) | 
CN(C)c1ccc(Sc2ccc3nc(N)nc(N)c3c2)cc1 | 6.75 µM (active) | 
COc1ccc(C(=O)C2CCCN(C(=O)c3cccc(N(C)C)c3)C2)cc1OC (configuration not stated) |  | -24.1%
Cc1ccccc1NC(=O)CSc1ccc(-c2ccccn2)nn1 | 4.26 µM (active) | 
CC(=O)Nc1ccc(NC(=O)COc2ncnc3ccccc23)cc1 |  | -5.31%
NC(=O)c1nc(C(=O)N2CCCCC2)c2ccccc2n1 |  | -4.08%
O=C(Nc1nc(-c2ccco2)c(-c2ccco2)s1)C1CC(=O)N(c2ccc3c(c2)OCCO3)C1 (configuration not stated) | 19 µM (active) | 
O=S(=O)(O)c1ccc2c(N=Nc3ccc(S(=O)(=O)O)c4ccccc34)c(O)c(S(=O)(=O)O)cc2c1 | 7.57 µM (active) | 
COCc1nnc(NC(=O)c2ccc(S(=O)(=O)N3CCOCC3)cc2)o1 |  | -28.2%
CCOC(=O)C1=C(N)Oc2c(oc(CO)cc2=O)C1c1ccc(Cl)cc1 (configuration not stated) |  | -29.1%
CCC(C)c1ccc2oc(-c3ccc(NC(=O)c4ncn[nH]4)cc3)nc2c1 (configuration not stated) | 15.1 µM (active) | 
